Measurements taken from PubChem BioAssay (EPA / NIEHS).
Inconclusive results are not listed. Calls of active or inactive are those of the source. How the source made its calls, unless noted: active means hit-call score of the fitted dose curve at least 0.9, where 1 is the maximum; inconclusive means response in the unintended direction; inactive means score below 0.9.

Key:
[1] = TOX21_p53_BLA_p2_viability: Viability Assessment in the Tox21 HCT-116 p53 Agonism Beta-lactamase Assay, Phase 2 (AID 2283591);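 further: actives lower the ATP signal meaning cytotoxicity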
In short: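 HCT116 p53-bla cells, 4000/well, dosed after 5 h plating (217-fold dilution of DMSO stocks) and incubated 16 h at 37C. Viability taken as cellular ATP by CellTiter-Glo luminescence after 30 min RT; signal loss marks cytotoxicity.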

[2] = biological target: Cellular tumor antigen p53 (Homo sapiens) (UniProt P04637); assay: TOX21_p53_BLA_p3_ratio: Tox21 HCT-116 p53 Agonism Beta-lactamase Assay, Ratio, Phase 3 (AID 2283596)
In short: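 Cells were seeded at 4000/well, rested 5 h at 37C, then dosed with DMSO compound solutions (217-fold dilution) for 16 h. CCF4-AM substrate was loaded for 2 h at room temperature, and the 460/530 nm emission ratio was fitted for gain of signal versus DMSO.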

[3] = TOX21_p53_BLA_p4_viability: Viability Assessment in the Tox21 HCT-116 p53 Agonism Beta-lactamase Assay, Phase 4 (AID 2283597);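 further: hits lower the luminescence signal meaning cytotoxicity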
In short: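 4000 HCT116 cells per well; 5 h attachment; compounds from DMSO, 217-fold dilution; 16 h at 37C. Then CCF4-AM, 2 h RT, followed by CellTiter-Glo, 30 min RT, luminescence. Decrease = cytotoxicity.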

[4] = TOX21_p53_BLA_p3_viability: Viability Assessment in the Tox21 HCT-116 p53 Agonism Beta-lactamase Assay, Phase 3 (AID 2283593);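 further: cells exposed to compound for 16 h before reading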
In short: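 HCT116 cells, 4000/well, dosed 5 h after plating by pin transfer (217-fold dilution from DMSO stock) and incubated 16 h at 37C, 5% CO2. Viability read as ATP luminescence with CellTiter-Glo after 30 min at room temperature.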

[5] = biological target: Cellular tumor antigen p53 (Homo sapiens) (UniProt P04637); assay: TOX21_p53_BLA_p5_ratio: Tox21 HCT-116 p53 Agonism Beta-lactamase Assay, Ratio, Phase 5 (AID 2283599)
In short: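 HCT-116 p53-bla cells (4000/well) plated 5 h, dosed with compound (217-fold DMSO dilution) for 16 h at 37 C; CCF4-AM substrate 2 h at room temperature. Activity is the 460/530 nm emission ratio (405 nm excitation), fitted in gain-of-signal direction versus DMSO.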

[6] = biological target: Cellular tumor antigen p53 (Homo sapiens) (UniProt P04637); assay: TOX21_p53_BLA_p4_ratio: Tox21 HCT-116 p53 Agonism Beta-lactamase Assay, Ratio, Phase 4 (AID 2283601)
In short: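 HCT-116 p53 beta-lactamase reporter cells (4000/well) preincubated 5 h, then compound (217-fold dilution of DMSO stock) for 16 h at 37C. CCF4-AM substrate added 2 h at room temperature; 460/530 nm emission ratio fitted upward versus DMSO.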

[7] = TOX21_p53_BLA_p5_viability: Viability Assessment in the Tox21 HCT-116 p53 Agonism Beta-lactamase Assay, Phase 5 (AID 2283600)
In short: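 Decreased CellTiter-Glo luminescence denotes lost viability. Exposure: 16 h at 37C, 5% CO2, with compounds from DMSO stocks diluted 217-fold in wells of 4000 cells.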

[8] = CCTE_Harrill_HTTr_Viability_MCF7: CCTE's 6-hour Cell Viability Assessment for the High-Throughput Transcriptomics (HTTr) Platform, in MCF-7 cells cultured in DMEM + 10% fetal bovine serum, Harrill Lab (AID 2284010; active means hit-call score of the fitted dose curve at least 0.9, where 1 is the maximum; inactive means score below 0.9)
In short: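 Read-out is propidium iodide gain of signal by high-content imaging, reflecting membrane integrity loss. Measurements are taken 6 h after dosing, eight concentrations per chemical, with DMSO serving as baseline for bidirectional curve fitting.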

[9] = CCTE_Harrill_HTTr_Apoptosis_MCF7: CCTE's 6-hour Apoptosis Assessment for the High-Throughput Transcriptomics (HTTr) Platform, in MCF-7 cells cultured in DMEM + 10% fetal bovine serum, Harrill Lab (AID 2284011; active means hit-call score of the fitted dose curve at least 0.9, where 1 is the maximum; inactive means score below 0.9)
In short: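 MCF-7 cells in DMEM + 10% FBS exposed 6 h to chemicals over an eight-point dilution series. Caspase-3/7 activation imaged by high-content CellEvent Green staining; fitted bidirectionally versus DMSO.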

[10] = CCTE_Harrill_HTTr_CellCount_MCF7: CCTE's Cell Proliferation Assessment for the High-Throughput Transcriptomics (HTTr) Platform, Harrill Lab (AID 2284012);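 further: cells exposed to compound for six hours; intended direction is loss of nuclei count meaning fewer cells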
In short: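 Cell count served as viability reporter: loss of Hoechst-stained nuclei, counted by high content imaging, marks decreased growth or survival. Exposure was 6 h in MCF-7 cells across eight concentrations, with DMSO as baseline.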

Measured: outcome

Chain of Cellular tumor antigen p53 (Homo sapiens) (P04637 whole entry, looked up): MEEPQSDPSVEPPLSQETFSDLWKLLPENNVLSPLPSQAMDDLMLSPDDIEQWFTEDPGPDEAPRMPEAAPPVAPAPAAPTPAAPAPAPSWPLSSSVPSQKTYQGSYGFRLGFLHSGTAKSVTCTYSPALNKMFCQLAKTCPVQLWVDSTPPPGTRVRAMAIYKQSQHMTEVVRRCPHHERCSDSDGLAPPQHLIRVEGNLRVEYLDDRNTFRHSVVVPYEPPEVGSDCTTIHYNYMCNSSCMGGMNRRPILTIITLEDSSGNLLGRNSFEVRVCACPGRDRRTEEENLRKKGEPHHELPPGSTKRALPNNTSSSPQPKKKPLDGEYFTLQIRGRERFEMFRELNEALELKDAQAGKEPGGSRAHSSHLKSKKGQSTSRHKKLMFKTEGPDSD

CN1CCCN=C1/C=C/c1cccs1
inactive: [1] | [2] | [3]

CCOC(=O)C1=C[C@@H](OC(CC)CC)[C@H](NC(C)=O)[C@@H](N)C1
inactive: [1] | [4] | [5] | [6]

O=[N+]([O-])c1ccccc1CCO
inactive: [1] | [2] | [3] | [5] | [7]

CC(=C(CCOC(=O)C(C)C)SSC(CCOC(=O)C(C)C)=C(C)N(C=O)Cc1cnc(C)nc1N)N(C=O)Cc1cnc(C)nc1N
inactive: [1] | [2] | [3] | [5] | [7] | [6]

Cc1cc(C(=O)O)ccc1[N+](=O)[O-]
inactive: [1] | [2] | [3] | [5]

COc1ccc(C(=O)CCC(=O)O)c2ccccc12
inactive: [1] | [4] | [7]

O=C(Nc1ccc(O)cc1)c1ccccc1O
inactive: [1] | [2] | [3]

Nc1ncnc2c1ncn2[C@H]1CC[C@@H](CO)O1
inactive: [1] | [2] | [3] | [5] | [7] | [6]

CCC(C)[O-].CCC(C)[O-].CCOC(=O)/C=C(/C)[O-].[Al+3]
inactive: [1] | [4] | [7]

COc1cc(N)c(Cl)cc1C(=O)NC1CCN(Cc2ccccc2)CC1
inactive: [1] | [4] | [7]

O=C(O)c1c(Cl)cccc1Cl
inactive: [1] | [2] | [3] | [5] | [7] | [6]

Nc1cc(Cl)c(NC2=NCCN2)c(Cl)c1
inactive: [1] | [4] | [5] | [6]

CC1CCc2nccnc21 (stereo unspecified)
inactive: [1] | [4] | [7]

CC(O)CO (stereo unspecified) (tested in a mixture with another compound)
inactive: [1] | [2] | [3] | [6]

CCC(C)SSC(C)CC (stereo unspecified)
inactive: [1] | [2] | [3] | [5] | [7] | [6]

O=C1OC(CN2CCOCC2)CN1N=Cc1ccc([N+](=O)[O-])o1 (stereo unspecified)
inactive: [1] | [2] | [5] | [7] | [6]

CC12CC3CC(C)(C1)CC(N)(C3)C2
inactive: [1] | [2] | [3] | [5] | [6]

O=C(O)COc1ccc2ccccc2c1
inactive: [1] | [2] | [5] | [7] | [6]

COCCOCCOCCOCCO
inactive: [1] | [2] | [5]

O=C(Nc1cccc2c(=O)cc(-c3nn[nH]n3)oc12)c1ccc(OCCCCc2ccccc2)cc1
inactive: [1] | [2] | [3] | [7]

CN(C)CCCN1c2ccccc2C(C)(C)c2ccccc21
inactive: [1] | [2] | [5]

Cn1c(=O)c2c(ncn2CC(O)CO)n(C)c1=O (stereo unspecified)
inactive: [1] | [2] | [3] | [5] | [6]

Cc1ccc(=O)n(-c2ccccc2)c1
inactive: [1] | [2] | [3] | [5] | [6]

O=C1OC(=O)c2ccccc21
inactive: [1] | [2] | [3] | [7] | [6]

O=C1c2ccccc2C(=O)c2cc(Cl)ccc21
inactive: [1] | [2] | [3] | [7]

C[N+](C)(C)CC[N+]1(C)Cc2c(Cl)c(Cl)c(Cl)c(Cl)c2C1
inactive: [1] | [2] | [3] | [5] | [7] | [6]

COc1ccc(Br)c(C)c1
inactive: [1] | [2] | [3] | [6]

O=Cc1cccc([N+](=O)[O-])c1
inactive: [1] | [2] | [3] | [5] | [6]

CC[C@H](CC[C@@H](C)[C@H]1CC[C@H]2[C@@H]3CC=C4C[C@@H](O)CC[C@]4(C)[C@H]3CC[C@]12C)C(C)C
inactive: [1] | [2] | [3] | [5] | [7] | [6] | [8] | [9] | [10]

CC[N+](CC)(CC)CCOc1cccc(OCC[N+](CC)(CC)CC)c1OCC[N+](CC)(CC)CC
inactive: [1] | [2] | [3] | [5] | [6]

CCOc1ccc(NC(=S)Nc2ccc(OCC)cc2)cc1
inactive: [1] | [2] | [3] | [6]

CCCC(=O)OC(=O)CCC
inactive: [1] | [2] | [3] | [5] | [7] | [6]
